# Assay results as given in PubChem BioAssay AID894 (National Center for Advancing Translational Sciences (NCATS), 2007).
# Screen size: about 150,000 compounds; about 6,500 (4.3%) were called active. About 12% were inconclusive and are not listed. Calls come from the whole dose curve; as a rule, active = well fitted inhibition curve with a large enough effect (not every such curve was filed as active); inconclusive = small, poorly fitted or top-dose-only effect, or another doubt; inactive = no such curve, though single readings can be large or run the other way. Only a selection was taken, and actives are over-represented in it overall.
# Target: 15-hydroxyprostaglandin dehydrogenase [NAD(+)] (Homo sapiens) (UniProt P15428)
# Sequence (P15428 whole entry, looked up): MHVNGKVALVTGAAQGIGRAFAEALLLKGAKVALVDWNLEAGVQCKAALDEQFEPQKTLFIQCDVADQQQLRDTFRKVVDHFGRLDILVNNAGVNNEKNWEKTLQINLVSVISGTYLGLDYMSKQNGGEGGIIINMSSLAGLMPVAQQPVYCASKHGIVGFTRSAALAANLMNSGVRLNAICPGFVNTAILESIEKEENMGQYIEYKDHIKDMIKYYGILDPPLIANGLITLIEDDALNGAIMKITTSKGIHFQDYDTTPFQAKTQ
# Test: qHTS Assay for Inhibitors of HPGD (15-Hydroxyprostaglandin Dehydrogenase)
# Details: purified HPGD, NADH fluorescence kinetic, PGE2 substrate; activity change, negative = inhibition: hits give low values
# Outline: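 NADH formation kinetics: reaction with 30 uM PGE2 and 1 mM NAD+ (final), 20 nM enzyme, Tris-HCl pH 8 with Tween 20, after 15 min compound preincubation at room temperature. Fluorescence change, last versus first of five reads.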
# % is set by controls: 0 for no effect and ±100 for the full control effect; potency is the fitted concentration of half-maximal effect.
Structure (SMILES),"activity change, negative = inhibition",Potency
O=C(CCC(=O)c1cccs1)NCc1ccccc1,–,31.6 µM (active)
CSc1nc2sc3c(c2c(=O)[nH]1)CCc1ccccc1-3,-7.61% (inactive),–
O=C(Nc1nc2ccccc2s1)c1ccc2c(c1)OCO2,-20.6% (inactive),–
Oc1ccc(Br)cc1C=Nc1ccc2[nH]ncc2c1,-20.6% (inactive),–
NS(=O)(=O)c1ccc(NC(=O)COC(=O)C2(c3ccc(F)cc3)CCCC2)cc1,-17% (inactive),–
Cc1ccc(S(=O)(=O)N2CCOCC2)cc1C(=O)NC(=S)N(Cc1ccccc1)C(C)C,-17.6% (inactive),–
Cc1cccc(NC(=O)c2sc3nc4c(c(-c5ccco5)c3c2N)CCC4)c1,-21.6% (inactive),–
CC(=O)N/C(=C/c1ccc(OC(F)F)cc1)C(=O)O,-3.55% (inactive),–
CC(=O)c1c(C)[nH]c(C(=O)OCC(=O)Nc2cc(S(=O)(=O)N3CCCCC3)ccc2C)c1C,-12.5% (inactive),–
COc1ccc(C(=O)COC(=O)c2ccc3ccccc3n2)cc1,-15.3% (inactive),–
OC[C@H]1O[C@@H](n2cnc3c(NC4CCCC4)ncnc32)[C@H](O)[C@H]1O,-4.78% (inactive),–
O=[N+]([O-])c1ccccc1/C=N/n1c(COc2ccccc2)n[nH]c1=S,–,7.08 µM (active)
N#Cc1cccc(CS(=O)(=O)c2nnnn2-c2cc(C(F)(F)F)cc(C(F)(F)F)c2)c1,-8.91% (inactive),–
O=C(CNC(c1ccccc1)c1ccccc1)Nc1ccc(F)cc1,-9.88% (inactive),–
Cc1ccsc1/C=N/n1c(=S)[nH]nc(C)c1=O,-6.69% (inactive),–
c1ccc(CSc2nnc(-c3ccco3)n2Cc2ccccc2)cc1,-25.4% (inactive),–
Nc1nc(NC(=O)/C=C/c2ccccc2)nn1-c1ccccc1,-3.01% (inactive),–
CC1(C)CCc2nc(SCc3ccccc3)c(C#N)cc2C1,-11% (inactive),–
Cc1cc(C(=O)Nc2c(C)n(C)n(-c3ccccc3)c2=O)cs1,-6.25% (inactive),–
COC(=O)Cc1ccc(OCC(=O)Nc2ccc(OC(F)(F)F)cc2)cc1,-9.9% (inactive),–
O=C(CSc1nc2c(cnn2-c2ccc(F)cc2)c(=O)[nH]1)N1CCCCCC1,–,15.8 µM (active)
C[C@H]1Cc2c(COc3ccccc3)nc3c(c2CO1)CN(C(=O)Nc1cccc(C#N)c1)CC3,0.277% (inactive),–
CCCCC/C=C\CC1OC1CCCCCCCC(=O)O (centres undefined),-7.93% (inactive),–

Structure (SMILES),"activity change, negative = inhibition",Potency
CCCc1nc(SCC(=O)Nc2ccc(S(=O)(=O)N(C)C)cc2)c2ccccc2n1,-22.1% (inactive),–
Cn1c(CNC(=O)c2ccccc2F)nnc1SCc1ccc(F)cc1,-8.88% (inactive),–
COc1cc2c(cc1OC)C(Nc1ccc(S(N)(=O)=O)cc1)=NC(C)(C)C2,-7.98% (inactive),–
COc1cc(OC)c(-n2c(C)cc(C=O)c2C)cc1Cl,–,3.55 µM (active)
CC(C)(C)C1CCC(=NNC(=O)c2ccc(Br)o2)CC1 (centres undefined),-11.4% (inactive),–
COCCCNC(=S)NC(=O)c1ccc([N+](=O)[O-])cc1,-5.32% (inactive),–
CCCCC/C=C\C/C=C\CCCCCCCCCC(N)=O,-6.01% (inactive),–
CCc1c(C)nc(N2CCN(Cc3ccccc3)CC2)[nH]c1=O,-6.13% (inactive),–
COC(=O)C1=C(C)NC2=C(C(=O)c3ccccc32)C1c1ccc(-c2ccc(C(=O)O)cc2)o1 (centres undefined),–,17.8 µM (active)
CCOc1c(Br)cc(/C=C2\C(=O)N(CCC#N)N=C2C)cc1OC,–,5.01 µM (active)
CC(C)CNC(=O)COC(=O)/C=C/c1ccco1,-11.3% (inactive),–
CCC(C)C(=O)Nc1cc([N+](=O)[O-])ccc1Cl (centres undefined),-1.06% (inactive),–
CCCCn1c(O)c(N=NC(=O)Cn2c(C(F)(F)F)nc3ccccc32)c2ccccc21,-5.51% (inactive),–
CCn1c(SCC(=O)NCC2CCCO2)nc2cc(S(=O)(=O)N3CCCCC3)ccc21 (centres undefined),-12.7% (inactive),–
Cc1c(NC(=O)CCCOc2ccccc2)cccc1[N+](=O)[O-],-12.9% (inactive),–
Cc1c(C(=O)NCC2CCCO2)sc2nc(-c3ccccc3)cn12 (centres undefined),–,28.2 µM (active)
O=C(OCC#CCSc1nnc(-c2ccncc2)o1)c1sc2ccccc2c1Cl,–,20 µM (active)
O=[N+]([O-])c1c(NCCO)cc(Sc2nc3ccccc3s2)c2nonc12,–,11.2 µM (active)
COc1cccc(NC(=S)NCCCN2CCOCC2)c1,-6.46% (inactive),–
COc1ccc(NC(=O)c2nc(-n3nc(C)cc3C)ccc2Cl)cc1Cl,-17.4% (inactive),–
CC(C)c1ccc(N2CCN(C(=O)c3ccccc3NC(=O)/C=C(\C(=O)O)c3ccccc3)CC2)cc1,–,35.5 µM (active)
O=C1/C(=C/c2ccc3c(c2)OCO3)CCC/C1=C\c1ccc2c(c1)OCO2,-8.26% (inactive),–
CCCSc1nc2c(c(=O)[nH]c(=O)n2C)n1CCc1ccccc1,-20.7% (inactive),–

Structure (SMILES),"activity change, negative = inhibition",Potency
c1coc(-c2nc3nc4ccccc4n3nc2-c2ccco2)c1,-14.3% (inactive),–
COc1ccccc1-n1cnc2cc(NS(=O)(=O)c3ccccc3)ccc21,–,14.1 µM (active)
CCN(CC)S(=O)(=O)c1cc([N+](=O)[O-])ccc1N=Nc1c(O)n(C)c2ccccc12,-5.63% (inactive),–
O=C(/C=C/c1ccc([N+](=O)[O-])cc1)NCCSCc1ccco1,-22.9% (inactive),–
CC(=O)[C@H](C(c1ccccc1)N1CCOCC1)N1CCOCC1 (some centres undefined),-6.44% (inactive),–
Cc1ccccc1CN1CCN(C(=O)c2cccc(F)c2)CC1,2.95% (inactive),–
Cc1nc(CC(=O)NNS(=O)(=O)c2ccc(F)c(Cl)c2)cs1,-9.95% (inactive),–
O=C(N/N=C\c1ccc(Br)cc1)c1ccc(Cn2cccn2)o1,-5.99% (inactive),–
O=C(CSCc1c(F)cccc1Cl)NCC1CCCO1 (centres undefined),–,14.1 µM (active)
CC(=O)NC1C(OCc2ccccc2)OC(COC(C)=O)C(OC(C)=O)C1OC(C)=O (centres undefined),-0.385% (inactive),–
CCN1C(=O)/C(=C\N2CCN(c3ccccc3)CC2)SC1=S,-18.6% (inactive),–
CCOC(=O)CN(Cc1ccc(OC)c(OC)c1)S(=O)(=O)c1ccc(OC)cc1,1.91% (inactive),–
Oc1ccccc1/C=N/n1c(-c2cccs2)n[nH]c1=S,–,2.51 µM (active)
Cn1c(=NC(=O)CSCC(=O)N2CCOCC2)sc2ccccc21,-16.8% (inactive),–
CN(C)S(=O)(=O)c1cccc(C(=O)Nc2cccnc2)c1,-13.1% (inactive),–
COc1ccc(Nc2ncnc3ccc(OC)cc23)cc1,-4.83% (inactive),–
COc1ccc(C(CCN(Cc2ccc(OC)c(OC)c2)C(=O)CCl)c2ccccc2)cc1 (centres undefined),–,10 µM (active)
CCN=C1S/C(=C\c2cc(Br)ccc2OCC(=O)OCC)C(=O)N1CC,51.2% (inactive),–
O=C(COC(=O)CCCNC(=O)c1ccc(Cl)cc1)Nc1cc(Cl)ccc1Cl,-18.1% (inactive),–
CC1CCN(C(=O)c2cc3nc(C4CC4)cc(C(F)(F)F)n3n2)CC1,–,1.26 µM (active)
O=C(Cn1cnc2c(cnn2-c2ccccc2)c1=O)NCc1ccccc1,-9.12% (inactive),–
Brc1cccc(-c2nnc3n2CCC3)c1,-11.6% (inactive),–
CC(=O)c1cc(-c2ccccc2)n(CCC(=O)NC2CCCCCC2)c1C,-4.2% (inactive),–
